Compound activity: PubChem, The Scripps Research Institute Molecular Screening Center
Sampled rows, rich in hits. Any-hit rate of the full collection: about 3.5%.
GPR151 ag – activates the human receptor GPR151. Q8TDV0. PathHunter beta-arrestin GPR151 cells, luminescence. activation, % at 11.2 µM. 650,000 tested, 1% active. AID 1508602; in the data active = activation above about 4.9%
MITF primary – blocks human microphthalmia-associated transcription factor. inhibition, % at 2.6 µM. AID 1259374. AlphaScreen MITF homodimerization, bead proximity signal. 650,000 tested, 0.91% active; in the data active = inhibition above about 50%
TEAD-YAP inh – TEAD-YAP interaction inhibition; AID 1259422; 640,000 tested, 1.4% active; inhibition, % at 9.12 µM; HEK-TIYL cells, TEAD-Gal4/YAP UAS-luciferase luminescence; in the data active = inhibition above about 32%
FBW7 act – human FBW7 E3 ligase activation, primary screen. AlphaScreen FBW7–phospho-cyclin E peptide binding, activator screen. normalized activity (activation), % at 26.1 µM. 650,000 tested, 0.13% active; in the data active = normalized activity above about 1.9%;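 note: purified mutant Fbw7 with reduced substrate affinity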
Target sequence (Q969H0 whole entry, looked up): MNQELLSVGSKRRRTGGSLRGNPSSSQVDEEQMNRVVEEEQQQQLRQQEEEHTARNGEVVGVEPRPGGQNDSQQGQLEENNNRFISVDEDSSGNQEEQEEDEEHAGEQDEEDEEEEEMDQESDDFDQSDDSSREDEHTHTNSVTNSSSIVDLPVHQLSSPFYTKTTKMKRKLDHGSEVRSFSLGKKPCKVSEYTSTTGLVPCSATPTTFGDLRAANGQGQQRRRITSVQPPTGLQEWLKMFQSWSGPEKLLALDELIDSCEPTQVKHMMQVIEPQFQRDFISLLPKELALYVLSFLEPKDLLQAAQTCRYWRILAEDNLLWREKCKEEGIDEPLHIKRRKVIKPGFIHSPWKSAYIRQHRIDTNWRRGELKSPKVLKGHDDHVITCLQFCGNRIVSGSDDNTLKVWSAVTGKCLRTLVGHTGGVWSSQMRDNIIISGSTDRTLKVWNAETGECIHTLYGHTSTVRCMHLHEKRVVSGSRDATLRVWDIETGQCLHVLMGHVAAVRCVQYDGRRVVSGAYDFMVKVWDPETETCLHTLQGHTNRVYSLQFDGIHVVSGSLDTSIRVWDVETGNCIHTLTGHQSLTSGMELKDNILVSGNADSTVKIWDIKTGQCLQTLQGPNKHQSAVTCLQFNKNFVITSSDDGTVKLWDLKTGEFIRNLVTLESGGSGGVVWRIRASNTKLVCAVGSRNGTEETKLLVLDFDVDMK
Numbers stand for hits; i = inactive; nt = no result shown.

SMILES | GPR151 ag | MITF primary | TEAD-YAP inh | FBW7 act
O=C(CN1C(=O)C2C3C=CC(C4CC34)C2C1=O)N1CCC(c2ccncc2)CC1 (stereo not given) | i | i | 50 | i
Nc1ccc2cc3ccc(N)cc3nc2c1 | i | 75 | i | i
CC(C)n1cnc2c(NCc3nc4ccccc4[nH]3)nc(N3CCN(c4ccccn4)CC3)nc21 | i | i | 72 | i
COc1ccccc1/C=C/C(=O)NCc1ccc(Cl)cc1 | i | i | i | i
O=C(CSc1nnc2n(CC(=O)N3CCCC3)c3ccccc3n12)OC1CCCCC1 | i | i | i | i
O=C(NC1CC1)c1ccc(-c2nc(Nc3ccccc3)c3ncn(-c4ccsc4)c3n2)cc1 | i | i | i | 25
CCOc1ccc(NC(=O)CSc2nc3n[nH]c(C)c3c(=N)n2-c2ccc(OCC)cc2)cc1 | i | i | i | i
COc1cc(OC)cc(C(=O)NCc2ccc(C(C)(C)C)cc2)c1 | i | i | 43 | i
CCN(CC)CC#CC(O)(C(C)C)C(C)C | i | i | i | i
O=C(O)c1cc2c3c(c1)C1C=CCC1CN3CC1CC=CC21 (stereo not given) | i | 75.9 | i | i
O=C(Nc1c2c(nn1-c1nc3ccccc3s1)CCC2)C1=COCCO1 | i | i | i | i
NC(=O)c1ccccc1NC(=O)c1ccc(-c2ccccc2)cc1 | i | i | i | i
NC(=O)CSC1=Nc2ccccc2C2=NC(Cc3c[nH]c4ccccc34)C(=O)N12 (stereo not given) | i | i | i | i
COc1cccc(-c2ccc(NC(=O)C3CCCN(C4CCSCC4)C3)cc2)c1 (stereo not given) | i | i | i | i
CNCC(=O)Nc1c(Cl)cccc1Cl | i | i | i | i
CCCCN1C(=O)c2cccc3c(NC(=O)c4ccc(C#N)cc4)ccc1c23 | i | i | 48 | i
O=C(CNCc1cccnc1)Nc1ccccc1 | i | i | i | i
COc1ccc(C2C(C#N)=C(N)N(c3ccccc3C(F)(F)F)C3=C2C(=O)CC(C)(C)C3)cc1 (stereo not given) | i | i | i | i
Cc1cc(C)c(Cc2c(C)nc3c(C(=O)NCCc4ccc(Cl)cc4)cnn3c2C)c(C)c1 | i | i | i | i
CCCCC[C@H](O)/C=C/[C@H]1C(=O)C[C@H](O)[C@@H]1CCCCCCCO | i | i | nt | nt
CN1CCN(c2c(F)cc3c(=O)c(C(=O)O)cn4c3c2OCN4C)CC1 | i | i | i | i
COc1cc(NC(=O)c2cccc(-c3c(C)nn(C)c3C)n2)cc(OC)c1OC | i | i | i | i
COc1cc(Nc2nc(Nc3ccncc3)nc3c2ncn3-c2ccccc2)cc(OC)c1OC | i | i | i | i
O=C(N/N=C/c1ccccc1Cl)c1cncc(Br)c1 | i | i | i | i
COc1c(-c2cnn(C)c2)ccc2cnc(Nc3ccc(-n4cnc(N5CCOCC5)n4)cc3)nc12 | i | i | 80.8 | i
SMILES | GPR151 ag | MITF primary | TEAD-YAP inh | FBW7 act
COc1ccc(-c2nc3n(n2)C(c2cccc(O)c2)C2=C(CC(C)(C)CC2=O)N3)cc1 (stereo not given) | i | i | i | i
COc1cc(Nc2cc(C)nc(NCc3ccc4c(c3)OCO4)n2)cc(OC)c1OC | i | i | 43 | i
Cc1cccc(S(=O)(=O)N2CCN(c3cc(Oc4ccccc4)nc(C)n3)CC2)c1 | i | i | i | i
CC1(C)OC(=O)C(=C/C=C/c2ccco2)C(=O)O1 | i | 71 | i | i
COc1cc2nc3c4ccccc4n(C(C)C)c3nc2cc1OC | i | i | i | 3.7
Cc1ccccc1CN1CCN(C(=O)c2cccs2)CC1 | i | i | i | i
CC(=O)N(C)c1c(C)n(C)n(-c2ccccc2)c1=O | i | i | i | i
N#Cc1cc(-c2ccnc(Nc3cccc(CN4CCCCC4)c3)n2)cc(N2CCOCC2)c1 | i | i | 86 | i
COC(=O)c1cc(NC(=O)C23CCC(C)(C(=O)C2=O)C3(C)C)cc(C(=O)OC)c1 (stereo not given) | i | 59 | i | i
COC(=O)C1CCN(C(=O)C2CCCN(C3CCN(Cc4ccccc4)CC3)C2)CC1 (stereo not given) | i | i | i | i
CCOc1cc([N+](=O)[O-])c2[nH]c(C(=O)O)c(C)c2c1 | i | i | 45.3 | i
COCCOC(=O)C1=C(C)NC2=C(C(=O)CC(c3cccs3)C2)C1c1ccsc1 (stereo not given) | i | i | i | i
COc1ccc(CNC(=O)N2CCC(c3nnc(C(C)C)o3)CC2)cc1OC | i | i | i | 2.5
CCOc1ccc2nc(/N=C/c3nc(-c4cccc5ccccc45)oc3O)sc2c1 | i | i | i | i
O=C(CNc1ccc2ccccc2c1)N/N=C/c1cccc([N+](=O)[O-])c1 | i | i | i | i
Nc1nc(NCCOc2ccccc2)cc(-c2ccccc2)n1 | i | i | 41 | i
CCn1c(=N)c(C(=O)NC2CCCC2)cc2c(=O)n3cccc(C)c3nc21 | i | i | i | i
O=[N+]([O-])c1ccc(S(=O)(=O)N2CCN(Cc3ccccc3)CC2)cc1 | i | i | i | i
COc1cc(OC)cc(-c2cc3nc4c(c(NCCCn5ccnc5)n3n2)CCCC4)c1 | i | i | i | 2.4
CSc1ccc(Cl)c(C(=O)Nc2ccc(Br)cn2)c1 | i | i | 35 | i
CC(=O)c1ccc2c(c1)C1C=CCC1C(c1ccc(C(=O)O)cc1)N2 (stereo not given) | i | 67 | i | i
CCC(=O)OCCN1C(=O)c2cccc3c(N4CCOCC4)ccc(c23)C1=O | i | i | i | i
OC(CN1C2=NCCCN2c2ccccc21)c1ccc2c(c1)OCO2 (stereo not given) | i | i | i | i
O=C(CSc1ccc(Cl)cc1)NNC(=O)Nc1ccc(F)cc1F | i | i | i | i
CCCN=Cc1c(C)[nH]n(-c2ccc(C)c(C)c2)c1=O | i | i | i | i
SMILES | GPR151 ag | MITF primary | TEAD-YAP inh | FBW7 act
CC(C)Oc1ccccc1/C=C1/SC(N2CCCC2)=NC1=O | i | i | 38 | i
CC(C)(C)n1ncc2c(=O)n(CC(=O)OCc3ccccc3)cnc21 | i | i | 82 | i
Cc1cccc(N(CC(=O)NCc2ccccc2)C(=O)CCC(=O)Nc2ccccn2)c1 | i | i | i | 1.9
c1cnn(Cc2ccc(Nc3nccc(-c4cncc(N5CCOCC5)c4)n3)cc2)c1 | i | i | 65 | i
Cc1ccc2nc(NC(=O)CSCC(=O)O)sc2c1 | i | i | 60 | i
Cc1c(C(=O)Nc2cc(Oc3ccccc3)cc([N+](=O)[O-])c2)sc2ncn(Cc3cccc(F)c3)c(=O)c12 | i | i | i | i
Cc1sc2ncnc(NCc3ccccc3)c2c1C | i | i | i | i
O=C(O)CCN1C(=O)c2ccc(NC(=O)Cc3cccs3)cc2C1=O | i | i | i | i
COc1ccc(N(Cc2ccccc2)C(=O)c2nc(S(C)(=O)=O)ncc2Cl)cc1 | i | i | 98.4 | i
O=C(COc1ccccc1Br)NCc1ccccc1 | i | i | i | i
Cc1ccc(CNC(=O)N2CCC3(CC2)OCCc2c3[nH]c3ccccc23)cc1 | i | i | i | i
O=C(Nc1c2c(nn1-c1ccc(Cl)cc1)CS(=O)(=O)C2)C1(c2ccc(Cl)cc2)CCCC1 | i | i | i | i
COC(=O)CCCN1C(=O)c2cccc3c(N4CCOCC4)ccc(c23)C1=O | i | i | 53.1 | i
CC(=O)Nc1ccc(Nc2nc(Nc3ccc(N4CCOCC4)cc3)nc3c2ncn3-c2ccsc2)cc1 | i | i | 38.0 | i
COc1cccc2c1CC(c1nc3ccc(-c4ccnc(N)n4)cc3[nH]1)CO2 (stereo not given) | i | i | 50.0 | i
CCOC(=O)c1ccc2c(c1)C1C=CCC1C(c1ccc(C(=O)O)cc1)N2 (stereo not given) | i | 68 | i | i
